From the supplement of paper PMC8699584 come the findings set out here.

Values joined by “and” are separate entries in the source; they are usually repeats but may differ in a detail not shown here. Identical values can stand only once. ± gives the standard deviation of the averaged measurements.

Assay [1] concerns Molm13. In words: cell viability relative to DMSO control (bortezomib = 0%); higher = less growth inhibition. The following applies: 10 nM; 72 h. The method, boiled down: (§1)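 Acute myeloid leukemia cells, 1000 per well in 50 µL, were incubated for 72 h on 384-well plates with 679 approved and investigational compounds, each at a single 10 nM dose. Viability was read by CellTiter-Glo luminescence. Values were expressed as percentages through per-plate linear regression against DMSO-treated (100%) and positive-control-treated (0%) cells.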

Assay [2] concerns Mv4-11. The assay is described as above. The following applies: 10 nM; 72 h. In outline: as §1

Broadly, the cell viability is a read-out of living cells in per cent, often relative to untreated cells. Consider `COC(=O)C1=CC[C@@]23CC[C@@H]([C@@](C)(/C=C/C=C(\C)C(=O)O)OC2=O)[C@@]3(OC(C)=O)CC1` [Pseudolaric Acid B], for which the cell viability in assay [1] stood at 101 ± 3.5%; in assay [2], 104 ± 11%.

On to `Cc1ccc2nc(-n3[nH]c(C)c(Cc4ccccc4)c3=O)[nH]c2c1`, for which the cell viability in assay [1] worked out at 103 ± 0.84%; in assay [2] it was 106 ± 4.3%.

As to `O=C(O)c1ccc2nc(-c3ccccc3)c(-c3ccccc3)nc2c1`, the cell viability was 98.2 ± 15% in assay [1] and 111.7 ± 0.8% in assay [2].

In the case of `CCCCCCCCCCCCC/C=C/[C@H](O)[C@@H](N)CO` [L-threo-Sphingosine C-18], the cell viability in assay [1] was 94 ± 9.1%; in assay [2], 113 ± 2.5%.

Turning to `CCOc1cc(/C=C(\C#N)C(N)=O)cc(CSc2ccccc2)c1O`, the cell viability in assay [1] came out at 101 ± 44%; in assay [2] it was 115 ± 15%.

On to `N#CC(=Cc1ccc2[nH]ccc2c1)C(N)=C(C#N)C#N`, for which the cell viability was 104 ± 20% in assay [1] and 103.5 ± 0.36% in assay [2].

Regarding `N#CC(=C(/N)Sc1ccccc1N)/C(C#N)=C(/N)Sc1ccccc1N`, the results for the cell viability in assay [1] and in assay [2] were 104 ± 12% and 129 ± 2.2%, respectively.

As to `CN(C)Cc1cccc(N=C(c2ccccc2)c2c(O)[nH]c3cc(C(=O)N(C)C)ccc23)c1`, the cell viability was found to be 108 ± 4.4% in assay [1] and 111 ± 12% in assay [2].

In the case of `CN1CC(O)C2=C/C(=N/NC(N)=O)C(=O)C=C21` (centres undefined) [Carbazochrome], the figures for the cell viability in assay [1] and in assay [2] were 93.7 ± 20% and 107 ± 9.7%, respectively.

For `COc1cc2ncnc(Nc3ccc(O)cc3)c2cc1OC` [Janex 1], the cell viability in assay [1] was determined as 101 ± 12%; in assay [2], 111 ± 5.3%.

As for `COc1cc2ncn(-c3cc(OCc4ccccc4S(C)(=O)=O)c(C#N)s3)c2cc1OC`, the cell viability in assay [1] came out at 83.4 ± 8.5%; in assay [2], 104 ± 5.9%.

Regarding `Nc1nc(OCC2CCCCC2)c2[nH]cnc2n1`, the cell viability in assay [1] turned out to be 90.5 ± 11%; in assay [2] it was 105.62 ± 0.08%.

Take `COCCN1CCN(Cc2ccc(-c3n[nH]c4c3C(=O)c3c(NC(=O)NN5CCOCC5)cccc3-4)cc2)CC1`: the cell viability turned out to be 70.99 ± 0.17% in assay [1] and 55.6 ± 8.7% in assay [2].

For the compound `Cn1cc(-c2ccc3ncc(Cc4ccc5ncccc5c4)n3n2)cn1`, the results for the cell viability in assay [1] and in assay [2] were 100 ± 16% and 119 ± 16%, respectively.

For `Cn1cnc(N)c2ncnc1-2` [3-Methyladenine (3-MA)], the cell viability was found to be 98.3 ± 1.7% in assay [1] and 77.5 ± 24% in assay [2].

On to `C[C@@H]1O[C@@H](Oc2cc(O)c3c(=O)c(O[C@@H]4O[C@@H](C)[C@H](O)[C@@H](O)[C@H]4O)c(-c4ccc(O)cc4)oc3c2)[C@H](O)[C@H](O)[C@H]1O` [Kaempferitrin], for which the cell viability in assay [1] is 114 ± 10%; in assay [2], 105 ± 3.1%.

Take `N#Cc1cccc(-c2c[nH]c3ncnc(N4CCOCC4)c23)c1`: the cell viability in assay [1] worked out at 109 ± 23%; in assay [2], 100 ± 8.2%.

`Oc1cc(O)cc(/C=C/c2ccc(O)c(O)c2)c1` [Piceatannol]: the cell viability in assay [1] came out at 101 ± 6.1%; in assay [2], 108 ± 11%.

In the case of `O=c1cc(-c2ccc(O)cc2)oc2cc(O)cc(O)c12` [Apigenin], the cell viability in assay [1] turned out to be 86.9 ± 19%; in assay [2] it was 95.3 ± 2.3%.

As to `COc1cc(Nc2nc3ccccc3nc2NS(=O)(=O)c2ccc(NC(=O)c3ccc(C)c(OC)c3)cc2)cc(OC)c1`, the values for the cell viability in assay [1] and in assay [2] were 107 ± 25% and 116.8 ± 0.41%, respectively.

As to `Cn1cc(C2=C(c3ccc(Cl)cc3Cl)C(=O)NC2=O)c2ccccc21`, the cell viability in assay [1] was 96.9% and 84.3%; in assay [2] it was 106% and 108%.

Regarding `O=C(NC(CO)c1ccc(F)c(Cl)c1)c1cc(-c2[nH]ncc2-c2cccc(Cl)c2)c[nH]1` (centres undefined), the values for the cell viability in assay [1] and in assay [2] were 116 ± 16% and 110 ± 7.8%, respectively.

Turning to `O=C1NC(=O)/C(=C\c2ccc3nccnc3c2)S1`, the cell viability came to 116 ± 13% in assay [1] and 104 ± 13% in assay [2].

Take `COc1cc2ncnc(Nc3ccc(O)c(Br)c3)c2cc1OC`: the cell viability came out at 95.4 ± 24% in assay [1] and 112 ± 14% in assay [2].

`Cc1cc(F)c(Nc2ncnc3cc(OCc4ccccc4)ccc23)cc1O`: the cell viability in assay [1] was 103 ± 1.4%; in assay [2], 118 ± 11%.

On to `Cc1nc(Nc2ncc(C(=O)Nc3c(C)cccc3Cl)s2)cc(N2CCN(CCO)CC2)n1` [Dasatinib monohydrate], for which the cell viability in assay [1] came to 80.8 ± 25%; in assay [2], 106 ± 9.4%.

Consider `CC(=O)c1cnc2ccc(-c3cc(Cl)c(O)c(Cl)c3)nc2c1N[C@H]1CC[C@H](CN(C)C)CC1`, for which the cell viability in assay [1] amounted to 95.1 ± 17%; in assay [2] it was 80.6 ± 6.8%.

As to `CC#CC(=O)N1CCC[C@H]1c1nc(-c2ccc(C(=O)Nc3ccccn3)cc2)c2c(N)nccn12` [Acalabrutinib], the cell viability turned out to be 111 ± 8.4% in assay [1] and 125.6 ± 1.1% in assay [2].

Consider `Cc1cc2sc(NC(=O)Cc3ccccc3)nc2cc1Cl`, for which the cell viability worked out at 116 ± 19% in assay [1] and 119 ± 4.2% in assay [2].

Turning to `Cc1ccc(S(=O)(=O)NC(=O)NN2CC3CCCC3C2)cc1` (centres undefined) [Gliclazide], the cell viability in assay [1] worked out at 98.5 ± 5.5%; in assay [2] it was 113 ± 6.1%.

Regarding `CC(C)c1[nH]nc(Cl)c1-c1ccnc(Nc2ccc(N3CCC(N(C)C)CC3)cn2)n1`, the figures for the cell viability in assay [1] and in assay [2] were 115 ± 1.8% and 112 ± 9.6%, respectively.

On to `NC[C@@](O)(c1ccc(Cl)cc1)c1ccc(-c2cn[nH]c2)cc1`, for which the values for the cell viability in assay [1] and in assay [2] were 108 ± 8.3% and 123 ± 20%, respectively.

Consider `CNC(=O)c1cc(Oc2ccc(NC(=O)Nc3ccc(Cl)c(C(F)(F)F)c3)cc2)ccn1`, for which the cell viability was 45 ± 3.3% in assay [1] and 45.2 ± 5.3% in assay [2].

For `COc1cc2nccc(Oc3ccc(NC(=O)NC4CC4)c(Cl)c3)c2cc1C(N)=O` [Lenvatinib (E7080)], the cell viability in assay [1] came to 112 ± 6.8%; in assay [2], 123 ± 14%.

On to `COc1ccc(Cl)cc1NC(=O)Nc1cc(C)nc2ccccc12`, for which the figures for the cell viability in assay [1] and in assay [2] were 129 ± 23% and 130 ± 17%, respectively.

In the case of `CN(C)CCN(C)C(=O)c1ccc(NC(=O)Nc2ccc(-c3nc(N4CCOCC4)c4ccn(CC(F)(F)F)c4n3)cc2)cc1`, the cell viability amounted to 87.9 ± 21% in assay [1] and 105 ± 3.9% in assay [2].

As to `CCN1CCN(Cc2ccc(Nc3ncc(F)c(-c4cc(F)c5nc(C)n(C(C)C)c5c4)n3)nc2)CC1`, the cell viability is 105% and 98.2% in assay [1]; 102% and 112% in assay [2].
